Active and inactive are the calls of the source. The calls were made as follows: active = hit-call score of the fitted dose curve at least 0.9, where 1 is the maximum; inactive = score below 0.9.
Tests used:
[1] = APR_HepG2_CellCycleArrest_24hr: Apredica 24-hour HepG2 Assay for Cell Cycle Arrest (AID 2282905); conditions: imaging, actives raise or lower the signal;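 also: cell cycle arrest scored as ratio of 2N to 4N nuclear DNA content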
Procedure, shortened: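 Readout: Hoechst 33342 nuclear DNA content by high-content fluorescent imaging, six images/well, 20x. Human HepG2 liver cells, 24 hr compound exposure, 0.39–200 uM, final DMSO 0.5% v/v. Gain or loss fitted relative to DMSO baseline.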

[2] = APR_HepG2_NuclearSize_24hr: Apredica 24-hour HepG2 Assay for Nuclear Size (AID 2282907); conditions: high-content imaging, actives raise or lower the signal
Procedure, shortened: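 Read-out: nuclear diameter from Hoechst 33342 (2 ug/mL) imaging of fixed HepG2 cells, 20x, six fields/well. Compounds ran at 0.39–200 uM for 24 hr, 0.5% DMSO final. Gain or loss was fitted bidirectionally relative to the DMSO baseline.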

[3] = APR_HepG2_CellLoss_24hr: Apredica 24-hour HepG2 Assay for Cell Loss (AID 2282908); conditions: high-content imaging;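 as to AC50: fit in both directions so a hit may be cell loss or gain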
Procedure, shortened: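 Read-out: Hoechst 33342-stained nuclei counted by automated fluorescence imaging after formaldehyde fixation and Triton permeabilization. Ten concentrations, 0.39 to 200 uM, duplicate wells, 0.5% DMSO final. Gain or loss of signal fitted relative to DMSO baseline.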

[4] = APR_HepG2_MicrotubuleCSK_24hr: Apredica 24-hour HepG2 Assay for Microtubule CSK Stabilty (AID 2282909); conditions: HepG2 microtubule cytoskeleton imaging, actives raise or lower the signal
Procedure, shortened: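 Read-out: alpha-tubulin immunofluorescence intensity by automated high-content imaging of fixed HepG2 cells after 24 h compound treatment. Ten concentrations, 0.39 to 200 uM, in duplicate; DMSO 0.5% v/v. Taxol positive control; DMSO-normalized bidirectional curve fitting.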

[5] = APR_HepG2_MitoticArrest_24hr: Apredica 24-hour HepG2 Assay for Mitotic Arrest (AID 2282910); conditions: high-content imaging, actives raise or lower the signal
Procedure, shortened: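 High-content imaging of fixed HepG2 cells labeled with Hoechst 33342 and anti-phospho-histone H3, after 24 h treatment. Ten concentrations 0.39 to 200 uM in duplicate, final DMSO 0.5%; changes fitted both directions relative to DMSO.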

[6] = APR_HepG2_MitoMembPot_24hr: Apredica 24-hour HepG2 Assay for Mitochondrial Membrane Potential (AID 2282911); conditions: imaging, actives raise or lower the signal
Procedure, shortened: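 Mitochondrial dye uptake (MitoTracker Red CMXRos, 250 nM, 30 min pre-fixation) in HepG2 after 24 hr compound exposure, 0.39–200 uM; ArrayScan images at 20x, activity fitted in both directions relative to DMSO.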

[7] = APR_HepG2_MitoMass_24hr: Apredica 24-hour HepG2 Assay for Mitochondrial Mass (AID 2282912); conditions: high-content imaging, actives raise or lower the signal
Procedure, shortened: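 HepG2, 24 hr dosing, 10 concentrations 0.39–200 uM in duplicate, DMSO 0.5% final. MitoTracker Red CMXRos 250 nM, 30 min pre-fix; 3.7% formaldehyde fix. Imaging-based fluorescence intensity; gain/loss fit vs DMSO baseline.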

[8] = APR_HepG2_p53Act_24hr: Apredica 24-hour HepG2 Assay for p53 Activation (AID 2282913); conditions: high-content imaging, actives raise or lower the signal;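 also: p53 protein immunofluorescence averaged per cell in HepG2 with Hoechst nuclei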
Procedure, shortened: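 Following 24 hr dosing of HepG2 at 0.39–200 uM, the cells undergo formaldehyde fixation, Triton permeabilization and multiplexed antibody labeling that includes p53 (Cy5). Signal from the imaging is referenced to DMSO solvent controls.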

[9] = APR_HepG2_CellCycleArrest_72hr: Apredica 72-hour HepG2 Assay for Cell Cycle Arrest (AID 2282914); conditions: high-content imaging, actives raise or lower the signal
Procedure, shortened: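 Using multiplexed high-content imaging, HepG2 nuclei stained with Hoechst 33342 (2 ug/mL) were analysed for DNA content after fixation and permeabilization. Treatment lasted 72 hr across 0.39–200 uM in duplicate with final DMSO 0.5% v/v; DMSO served as negative control.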

[10] = APR_HepG2_CellLoss_72hr: Apredica 72-hour HepG2 Assay for Cell Loss (AID 2282915); conditions: high-content imaging
Procedure, shortened: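 Cell number comes from Hoechst 33342-labelled nuclei, imaged at 20x after 3.7% formaldehyde fixation. Dosing was 0.39–200 uM, ten concentrations in duplicate, 0.5% DMSO final, for 72 h. Bidirectional fit relative to DMSO baseline.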

[11] = APR_HepG2_P-H2AX_72hr: Apredica 72-hour HepG2 Assay for H2AX Phosphorylation (AID 2282916); conditions: imaging, actives raise or lower the signal;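 also: phospho-histone H2A.x immunostain intensity per cell marking DNA damage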
Procedure, shortened: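 Readout: phospho-H2A.x immunofluorescence (FITC secondary) plus Hoechst nuclear stain, high-content imaging at 20x, six fields/well. HepG2, 72 hr compound exposure, 0.39–200 uM, final DMSO 0.5% v/v. Gain or loss fitted relative to DMSO baseline.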

[12] = APR_HepG2_MitoMembPot_72hr: Apredica 72-hour HepG2 Assay for Mitochondrial Membrane Potential (AID 2282917); conditions: imaging, actives raise or lower the signal
Procedure, shortened: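 Membrane potential read by MitoTracker Red CMXRos (250 nM, 30 min, pre-fixation) fluorescence imaging of HepG2 after 72 hr exposure. Ten concentrations, 0.39–200 uM, duplicate wells, 0.5% DMSO; fitted in both directions against DMSO baseline.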

[13] = APR_HepG2_MitoticArrest_72hr: Apredica 72-hour HepG2 Assay for Mitotic Arrest (AID 2282918); conditions: high-content imaging, actives raise or lower the signal
Procedure, shortened: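 Using high-content imaging of fixed HepG2 cells, phospho-histone H3 signal was measured following a 72 hr incubation with ten-point compound dilutions up to 200 uM. DMSO served as the negative control and baseline for bidirectional curve fitting.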

[14] = APR_HepG2_MicrotubuleCSK_72hr: Apredica 72-hour HepG2 Assay for Microtubule CSK Stabilty (AID 2282919); conditions: HepG2 microtubule cytoskeleton, high-content imaging, actives raise or lower the signal
Procedure, shortened: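 High-content imaging of alpha-tubulin staining in fixed HepG2 cells after 72 hr treatment with ten concentrations from 0.39 to 200 uM (0.5% DMSO). Fitting was bidirectional against DMSO; taxol served as positive control.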

[15] = APR_HepG2_P-H2AX_24hr: Apredica 24-hour HepG2 Assay for H2AX Phosphorylation (AID 2282920); conditions: high-content imaging, actives raise or lower the signal
Procedure, shortened: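 Human HepG2 liver cells, treated 24 hr with test chemicals (0.39–200 uM, final DMSO 0.5% v/v), are fixed and co-stained for phospho-H2A.x and c-Jun with Hoechst. Imaged intensity is fitted in both directions against DMSO controls.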

[16] = APR_HepG2_StressKinase_72hr: Apredica 72-hour HepG2 Assay for Stress Kinase (AID 2282921); conditions: HepG2 stress kinase (phospho-c-Jun) imaging, actives raise or lower the signal
Procedure, shortened: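 Phospho-c-Jun immunofluorescence measured by high-content imaging at 20x, six fields per well; bidirectional curve fitting against DMSO as baseline. Dosing: 0.39–200 uM, 72 h, 0.5% DMSO final.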

[17] = APR_HepG2_MitoMass_72hr: Apredica 72-hour HepG2 Assay for Mitochondrial Mass (AID 2282924); conditions: high-content imaging, actives raise or lower the signal;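 also: MitoTracker Red CMXRos stain intensity per cell imaged as mitochondrial mass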
Procedure, shortened: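 Readout is imaged MitoTracker Red (250 nM, 30 min, pre-fixation) signal, fitted bidirectionally against DMSO baseline. Human HepG2 liver cells received compound 0.39–200 uM in duplicate for 72 hr, final DMSO 0.5%.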

[18] = APR_HepG2_NuclearSize_72hr: Apredica 72-hour HepG2 Assay for Nuclear Size (AID 2282925); conditions: high-content imaging, actives raise or lower the signal
Procedure, shortened: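 Nuclear size was read by high-content imaging of Hoechst 33342 stain after formaldehyde fixation. Compounds ran 72 h on HepG2 at 0.39 to 200 uM, with final DMSO 0.5% v/v. Curves fitted both directions relative to DMSO control.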

[19] = APR_HepG2_StressKinase_24hr: Apredica 24-hour HepG2 Assay for Stress Kinase (AID 2282922); conditions: HepG2 stress kinase (phospho-c-Jun) imaging, actives raise or lower the signal
Procedure, shortened: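 High-content imaging of phospho-c-Jun immunofluorescence in fixed, permeabilized HepG2 cells after 24 h dosing. Ten concentrations, 0.39 to 200 uM, run in duplicate at 0.5% v/v DMSO; gain or loss of signal versus DMSO.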

[20] = APR_HepG2_p53Act_72hr: Apredica 72-hour HepG2 Assay for p53 Activation (AID 2282923); conditions: high-content imaging, actives raise or lower the signal;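 also: average cellular p53 protein immunofluorescence intensity in HepG2 cells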
Procedure, shortened: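 Readout: p53 immunofluorescence quantified by automated high-content imaging at 20x, six fields per well, nuclei located via Hoechst. Dosing ran 72 hr over ten concentrations from 0.39 to 200 uM; bidirectional curve fitting against DMSO baseline.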

Measured: AC50

Cc1oc2c(NC(=O)c3c(Cl)cccc3Cl)cccc2c1C(C)(C)O
inactive: [1] | [2] | [3] | [4] | [5] | [6] | [7] | [8] | [9] | [10] | [11] | [12] | [13] | [14] | [15] | [16] | [17] | [18]

O=c1[nH]sc2ccccc12
inactive: [1] | [2] | [6] | [14] | [19] | [18]
active: [3] 29 µM | [4] 38.2 µM | [5] 13.5 µM | [7] 15.7 µM | [8] 29.3 µM | [9] 21.4 µM | [10] 18.1 µM | [11] 46.1 µM | [12] 107 µM | [13] 9.46 µM | [16] 50.4 µM | [17] 13.6 µM

CCCCCCCCCCCO
active: [3] 103 µM | [5] 104 µM | [6] 110 µM | [8] 107 µM | [10] 107 µM | [13] 105 µM | [15] 100 µM
inactive: [1] | [2] | [4] | [7] | [9] | [11] | [12] | [16] | [20] | [17] | [18]

c1ccc2ccccc2c1
active: [9] 0.0357 µM | [10] 0.0736 µM | [13] 0.0415 µM | [20] 0.0391 µM | [17] 0.0598 µM
inactive: [1] | [2] | [3] | [4] | [5] | [6] | [7] | [8] | [11] | [12] | [15] | [16] | [19] | [18]

O=CCCCC=O
inactive: [1] | [2] | [3] | [4] | [5] | [6] | [7] | [8] | [9] | [10] | [11] | [12] | [13] | [16] | [17] | [18]

CN1C(=O)N(c2ccccc2Br)Cc2cnc(Nc3ccc4c(c3)OCC(CO)O4)nc21 (stereo not given)
inactive: [2] | [4] | [7] | [12] | [16] | [18]
active: [1] 8.95 µM | [3] 3.7 µM | [5] 2.93 µM | [6] 105 µM | [8] 4 µM | [9] 5.09 µM | [10] 6.32 µM | [11] 3.96 µM | [13] 2.57 µM | [17] 19.8 µM

— PubChem BioAssay (EPA / NIEHS)
